The record followed here is PubChem BioAssay (Tox21).

For assay [1], the target named is Thyrotropin-releasing hormone receptor (Homo sapiens) (UniProt P34981). In words: qHTS assay to identify small molecule agonists of the thyrotropin-releasing hormone receptor (TRHR) signaling pathway (AID 1346891; calls by dose curve;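 note: HEK293 cells expressing TRHR with calcium dye readout; series mostly up to about 58 µM; % is set by controls: 0 for no effect and ±100 for the full control effect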). In outline:
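Kinetic fluorescence (3 min, 1 s intervals) reported intracellular calcium after compound transfer onto TRHR-Hek293 cells pre-loaded with dye for 2 h at 37 °C.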
Background: qHTS replaces the single test concentration by a dilution series.

The nature of assay [2]: Caspase-3/7 induction in CHO-K1 cells by small molecules, qHTS cell viability counter screen (AID 1346979). For activity change, negative = cytotoxicity: % is set by controls: 0 for no effect and ±100 for the full control effect. Note: nearly all actives have a fitted effect of over 35% in size. Note: potency is the fitted concentration of half-maximal effect. In outline: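 Seeding: 1,500 CHO-K1 cells/well. Rest: 5hr, 37C. Treatment: compounds in DMSO, 16hr. Read: CellTiter-Fluor, 1hr, fluorescence.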
Assay [3] is described as follows: Caspase-3/7 induction in CHO-K1 cells by small molecules, qHTS assay (AID 1346980). Note: % is set by controls: 0 for no effect and ±100 for the full control effect; nearly all actives have a fitted effect of over 15% in size. A digest of the protocol: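 Wild-type CHO-K1 cells exposed to compounds for 17hr at 37 C, 5% CO2. Caspase-3/7 activity then measured by Caspase-Glo 3/7 luminescence after 30min at room temperature.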
A short description of assay [4]: Caspase-3/7 induction in HepG2 cells by small molecules, qHTS cell viability counter screen (AID 1346981). For activity change, negative = cytotoxicity: series mostly up to about 92 µM; % is set by controls: 0 for no effect and ±100 for the full control effect. Note: nearly all actives have a fitted effect of over 30% in size. Note: potency is the fitted concentration of half-maximal effect. A digest of the protocol:
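Wild-type HepG2 cells (2,000/well) were allowed to settle for 5 hr at 37 C, 5% CO2, then dosed with compounds in DMSO by pin transfer. After 16 hr at 37 C, CellTiter-Fluor was added and fluorescence read 1 hr later.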

The target in assay [5] is Cytochrome P450 2D6 (Homo sapiens) (UniProt P10635). In words: Cytochrome P450 Family 2 Subfamily D Member 6 (CYP2D6) small molecule antagonists: luciferase reporter qHTS assay (AID 1671196). For activity change, negative = inhibition: series mostly up to about 120 µM; % is set by controls: 0 for no effect and ±100 for the full control effect. Note: nearly all actives have a fitted effect of over 50% in size. Note: potency is the fitted concentration of half-maximal effect. In outline: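 CYP2D6 enzyme–substrate mix was held with compound for 10 min at room temperature, then NADPH regeneration solution was added and the reaction ran 1 h at room temperature. Luciferin product was detected by luminescence after 20 min with detection reagent.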
Chain of Cytochrome P450 2D6 (Homo sapiens) (P10635 whole entry, looked up): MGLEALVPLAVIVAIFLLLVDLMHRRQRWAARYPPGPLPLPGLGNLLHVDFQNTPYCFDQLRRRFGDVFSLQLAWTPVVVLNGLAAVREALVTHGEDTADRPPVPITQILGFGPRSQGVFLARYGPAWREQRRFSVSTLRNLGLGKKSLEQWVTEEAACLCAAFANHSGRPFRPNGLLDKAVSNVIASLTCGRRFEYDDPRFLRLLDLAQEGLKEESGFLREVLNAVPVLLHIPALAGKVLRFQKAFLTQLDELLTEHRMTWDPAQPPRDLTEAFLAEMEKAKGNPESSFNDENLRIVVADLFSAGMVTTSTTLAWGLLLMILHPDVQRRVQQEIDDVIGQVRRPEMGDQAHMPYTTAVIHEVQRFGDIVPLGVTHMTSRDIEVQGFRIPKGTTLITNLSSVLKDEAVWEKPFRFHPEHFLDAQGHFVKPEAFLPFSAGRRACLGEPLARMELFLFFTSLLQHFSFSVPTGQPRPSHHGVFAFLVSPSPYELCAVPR
For orientation: In a reporter assay the amount or activity of a reporter protein is the signal.

Assay [6] deals with Cytochrome P450 2C19 (Homo sapiens) (UniProt P33261). In words: Cytochrome P450 Family 2 Subfamily C Member 19 (CYP2C19) small molecule antagonists: luciferase reporter qHTS assay (AID 1671197). Note: nearly all actives have a fitted effect of over 65% in size. Note: potency is the fitted concentration of half-maximal effect. In outline: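 Enzyme-substrate mix with proluciferin substrate (P450-Glo CYP2C19 system) preincubated with compounds 10 min at room temperature; NADPH regeneration solution added, 37C for 1 h; detection reagent stops reaction, luminescence read after 20 min. Ketoconazole positive control.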
Chain of Cytochrome P450 2C19 (Homo sapiens) (P33261 whole entry, looked up): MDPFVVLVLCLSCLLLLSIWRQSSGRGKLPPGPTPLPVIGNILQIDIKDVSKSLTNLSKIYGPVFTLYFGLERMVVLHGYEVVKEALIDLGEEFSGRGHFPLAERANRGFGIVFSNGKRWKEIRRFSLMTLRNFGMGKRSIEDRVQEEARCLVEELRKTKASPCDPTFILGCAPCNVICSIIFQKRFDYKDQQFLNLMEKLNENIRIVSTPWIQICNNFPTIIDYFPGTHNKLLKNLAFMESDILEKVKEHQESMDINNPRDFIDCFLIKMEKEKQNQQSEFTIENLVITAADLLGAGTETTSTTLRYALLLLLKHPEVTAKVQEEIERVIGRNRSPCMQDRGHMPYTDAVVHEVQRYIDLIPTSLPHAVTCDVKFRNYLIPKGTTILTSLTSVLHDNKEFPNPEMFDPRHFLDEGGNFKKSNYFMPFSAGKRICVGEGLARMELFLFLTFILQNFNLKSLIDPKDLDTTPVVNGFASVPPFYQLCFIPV

Assay [7] addresses Voltage-gated inwardly rectifying potassium channel KCNH2 (Homo sapiens) (UniProt Q12809). Description: Human Ether-a-go-go-Related Gene (hERG) channel small molecule antagonists: fluorescence cell-based qHTS assay (AID 1671200).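 Note: hERG-expressing U2OS cells given a thallium stimulus after FluxOR II dye loading; series mostly up to about 77 µM; % is set by controls: 0 for no effect and ±100 for the full control effect; nearly all actives have a fitted effect of over 50% in size.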 In outline:
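First, 1000 cells per well are seeded and cultured overnight at 37 C. Next, FluxOR II dye is loaded for 1 h at room temperature, protected from light. After 10 more minutes, stimulus is added and fluorescence is read.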
On the technique in general: Block of hERG is tested as a sign of cardiac risk.

A short description of assay [8]: Human pregnane X receptor (PXR) small molecule agonists, qHTS cell viability counter screen (AID 1346977). Note: % is set by controls: 0 for no effect and ±100 for the full control effect; nearly all actives have a fitted effect of over 50% in size. In outline:
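HepG2 cells stably carrying the PXR-Luc reporter are cultured with 5% charcoal-stripped FBS and treated with compounds for 24hr. CellTiter-Fluor is added at 23hr and fluorescence is read after 1hr.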

The target in assay [9] is Nuclear receptor subfamily 1 group I member 2 (Homo sapiens) (UniProt O75469). Description: Human pregnane X receptor (PXR) small molecule agonists, qHTS assay (AID 1346982). Note: nearly all actives have a fitted effect of over 35% in size. Note: potency is the fitted concentration of half-maximal effect. In outline: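 PXR-Luc HepG2 cells (CYP3A4 promoter-driven luciferase) were seeded in medium with 5% charcoal-stripped FBS, left 5 hr at 37 C, then exposed to compounds in DMSO for 24 hr. Luminescence was read after ONE-Glo addition.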
Chain of Nuclear receptor subfamily 1 group I member 2 (Homo sapiens) (O75469 whole entry, looked up): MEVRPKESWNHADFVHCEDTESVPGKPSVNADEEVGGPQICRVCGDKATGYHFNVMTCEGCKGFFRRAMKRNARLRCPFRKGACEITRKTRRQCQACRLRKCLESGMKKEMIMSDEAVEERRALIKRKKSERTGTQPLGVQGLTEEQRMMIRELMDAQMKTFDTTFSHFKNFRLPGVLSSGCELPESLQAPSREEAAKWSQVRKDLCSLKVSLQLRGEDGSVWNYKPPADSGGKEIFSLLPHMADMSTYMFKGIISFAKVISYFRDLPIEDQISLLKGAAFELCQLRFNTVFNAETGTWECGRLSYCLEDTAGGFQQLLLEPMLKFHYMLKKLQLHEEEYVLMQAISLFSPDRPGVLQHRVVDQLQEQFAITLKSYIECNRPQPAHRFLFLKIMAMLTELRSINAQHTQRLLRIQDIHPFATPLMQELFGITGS

Assay [10] deals with Cytochrome P450 1A2 (Homo sapiens) (UniProt P05177). Description: Cytochrome P450 Family 1 Subfamily A Member 2 (CYP1A2) small molecule antagonists: luciferase reporter qHTS assay (AID 1671199). Note: nearly all actives have a fitted effect of over 50% in size. Note: potency is the fitted concentration of half-maximal effect. A digest of the protocol: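 Human CYP1A2 activity measured with a P450-Glo proluciferin substrate; compounds in DMSO preincubated 10 min at room temperature with enzyme-substrate mix, then NADPH regeneration system added for 1 h. Luciferin detection reagent, 20 min, luminescence read.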
Chain of Cytochrome P450 1A2 (Homo sapiens) (P05177 whole entry, looked up): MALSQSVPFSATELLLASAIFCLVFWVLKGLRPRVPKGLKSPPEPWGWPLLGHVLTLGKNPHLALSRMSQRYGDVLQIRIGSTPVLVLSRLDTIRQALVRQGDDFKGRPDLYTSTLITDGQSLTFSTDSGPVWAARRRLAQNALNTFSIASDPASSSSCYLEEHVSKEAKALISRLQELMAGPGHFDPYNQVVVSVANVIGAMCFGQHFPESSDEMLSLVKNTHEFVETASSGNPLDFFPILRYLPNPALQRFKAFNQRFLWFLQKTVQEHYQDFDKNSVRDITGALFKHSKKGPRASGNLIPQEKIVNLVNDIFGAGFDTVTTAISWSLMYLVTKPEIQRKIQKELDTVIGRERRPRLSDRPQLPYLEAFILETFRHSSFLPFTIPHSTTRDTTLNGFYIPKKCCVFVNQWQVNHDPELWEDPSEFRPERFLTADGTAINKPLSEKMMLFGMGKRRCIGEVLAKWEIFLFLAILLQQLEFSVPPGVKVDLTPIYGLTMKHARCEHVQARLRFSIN

The target of assay [11] is Cytochrome P450 3A4 (Homo sapiens) (UniProt P08684). Description: Cytochrome P450 Family 3 Subfamily A Member 4 (CYP3A4) small molecule antagonists: luciferase reporter qHTS assay (AID 1671201). In outline:
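Enzyme and proluciferin substrate are mixed with test chemicals for 10 min, then NADPH regeneration system drives turnover for 1 h at room temperature. A detection reagent halts the reaction; luminescence after 20 min gives relative activity.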

Assay [12] can be described thus: Caspase-3/7 induction in HepG2 cells by small molecules, qHTS assay (AID 1346978). Note: % is set by controls: 0 for no effect and ±100 for the full control effect; nearly all actives have a fitted effect of over 15% in size. A digest of the protocol: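 Wild-type HepG2 cells, 2,000/well, settled 5 hr at 37 C and 5% CO2, then compound-treated for 17 hr; caspase-3/7 activity read by luminescent Caspase-Glo 3/7 after 30 min at room temperature.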
The target of assay [13] is Cytochrome P450 2C9 (Homo sapiens) (UniProt P11712). In words: Cytochrome P450 Family 2 Subfamily C Member 9 (CYP2C9) small molecule antagonists: luciferase reporter qHTS assay (AID 1671198). In outline:
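P450-Glo proluciferin substrate with CYP2C9 enzyme; 10 min RT preincubation, then NADPH regeneration 1 h at 37C; luciferin detection reagent 20 min RT, luminescence in relative luminescence units.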

Assay [14] concerns the target Nuclear receptor subfamily 1 group I member 2 (Rattus norvegicus) (UniProt Q9R1A7). In words: Rat pregnane X receptor (rPXR) activation by small molecules, qHTS assay (AID 1346983). Note: % is set by controls: 0 for no effect and ±100 for the full control effect; nearly all actives have a fitted effect of over 20% in size. Conditions: rPXR luciferase reporter cells, One-Glo luminescence, 24 h; max activation: hits give high values. A digest of the protocol:
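Cell-based rPXR activation assay: rPXR cells, 2,000 per well, rested 5hr at 37 C, then exposed to compounds in DMSO for 24 hr at 37 C. Luciferase activity read by One-Glo luminescence after 30 min at room temperature.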

Assay [15] concerns the target Nuclear receptor subfamily 1 group I member 2 (Homo sapiens) (UniProt O75469). In words: Human pregnane X receptor (PXR) activation by small molecules, qHTS assay (AID 1346985). Note: % is set by controls: 0 for no effect and ±100 for the full control effect; nearly all actives have a fitted effect of over 40% in size. A digest of the protocol: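 DPX-2 cells (HepG2 co-transfected with a PXR response element and a CYP3A4-promoter luciferase construct) were seeded at 2,000 per well, rested 5 hr at 37C, then exposed to DMSO-dissolved compounds for 24 hr. Activation was read as luciferase luminescence.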

Values without a mark were called inactive. Inconclusive results are not listed. The source made the active and inactive calls. Unless noted, calls come from the whole dose curve; as a rule, active = well fitted curve in the direction sought with a large enough effect in the repeat runs; inconclusive = weak or mixed curves; inactive = no such curve, though single readings can be large; an effect the other way counts as inactive or inconclusive.

Chain of Voltage-gated inwardly rectifying potassium channel KCNH2 (Homo sapiens) (Q12809 whole entry, looked up): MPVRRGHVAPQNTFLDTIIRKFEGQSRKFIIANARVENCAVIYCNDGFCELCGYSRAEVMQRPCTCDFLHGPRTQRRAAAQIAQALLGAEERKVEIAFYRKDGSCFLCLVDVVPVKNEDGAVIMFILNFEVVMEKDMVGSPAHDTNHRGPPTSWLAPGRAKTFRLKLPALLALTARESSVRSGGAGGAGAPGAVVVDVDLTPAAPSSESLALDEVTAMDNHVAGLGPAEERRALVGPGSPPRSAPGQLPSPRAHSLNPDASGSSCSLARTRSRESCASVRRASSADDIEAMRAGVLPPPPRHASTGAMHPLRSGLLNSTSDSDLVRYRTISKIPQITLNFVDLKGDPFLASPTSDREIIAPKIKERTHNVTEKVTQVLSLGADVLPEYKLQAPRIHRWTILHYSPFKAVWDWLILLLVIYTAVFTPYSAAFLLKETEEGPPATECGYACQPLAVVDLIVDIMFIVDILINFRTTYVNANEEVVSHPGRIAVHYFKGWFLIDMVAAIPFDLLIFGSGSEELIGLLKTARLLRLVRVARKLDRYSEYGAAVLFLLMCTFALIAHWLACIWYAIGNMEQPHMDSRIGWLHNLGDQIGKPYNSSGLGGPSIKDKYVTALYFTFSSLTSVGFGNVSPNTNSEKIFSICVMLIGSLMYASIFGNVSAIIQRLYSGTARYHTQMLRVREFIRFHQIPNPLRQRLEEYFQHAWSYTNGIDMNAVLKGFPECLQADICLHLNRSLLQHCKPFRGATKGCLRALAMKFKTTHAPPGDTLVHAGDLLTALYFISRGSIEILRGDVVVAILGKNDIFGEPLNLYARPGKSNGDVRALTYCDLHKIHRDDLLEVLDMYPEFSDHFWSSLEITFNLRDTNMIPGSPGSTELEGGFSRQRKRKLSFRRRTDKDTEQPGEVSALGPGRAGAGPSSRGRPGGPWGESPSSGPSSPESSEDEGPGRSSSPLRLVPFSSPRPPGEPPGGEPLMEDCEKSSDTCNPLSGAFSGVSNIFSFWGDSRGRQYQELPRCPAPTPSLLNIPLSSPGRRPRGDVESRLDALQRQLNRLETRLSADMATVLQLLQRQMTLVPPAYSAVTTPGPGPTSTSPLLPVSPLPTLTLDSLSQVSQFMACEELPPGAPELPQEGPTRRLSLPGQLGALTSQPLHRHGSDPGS
Chain of Cytochrome P450 3A4 (Homo sapiens) (P08684 whole entry, looked up): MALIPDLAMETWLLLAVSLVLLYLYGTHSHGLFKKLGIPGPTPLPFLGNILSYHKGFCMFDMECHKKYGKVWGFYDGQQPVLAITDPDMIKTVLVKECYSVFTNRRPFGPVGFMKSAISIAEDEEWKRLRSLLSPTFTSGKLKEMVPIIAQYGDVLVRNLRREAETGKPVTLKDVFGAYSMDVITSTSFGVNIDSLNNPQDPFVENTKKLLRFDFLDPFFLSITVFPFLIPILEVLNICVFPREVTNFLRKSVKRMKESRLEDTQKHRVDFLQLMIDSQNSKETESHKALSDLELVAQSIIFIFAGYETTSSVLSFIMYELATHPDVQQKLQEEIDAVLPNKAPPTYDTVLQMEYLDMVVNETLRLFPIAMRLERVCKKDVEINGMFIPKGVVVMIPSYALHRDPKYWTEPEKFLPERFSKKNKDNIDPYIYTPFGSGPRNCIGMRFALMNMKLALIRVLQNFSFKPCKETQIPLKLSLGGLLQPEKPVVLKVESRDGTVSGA
Chain of Nuclear receptor subfamily 1 group I member 2 (Rattus norvegicus) (Q9R1A7 whole entry, looked up): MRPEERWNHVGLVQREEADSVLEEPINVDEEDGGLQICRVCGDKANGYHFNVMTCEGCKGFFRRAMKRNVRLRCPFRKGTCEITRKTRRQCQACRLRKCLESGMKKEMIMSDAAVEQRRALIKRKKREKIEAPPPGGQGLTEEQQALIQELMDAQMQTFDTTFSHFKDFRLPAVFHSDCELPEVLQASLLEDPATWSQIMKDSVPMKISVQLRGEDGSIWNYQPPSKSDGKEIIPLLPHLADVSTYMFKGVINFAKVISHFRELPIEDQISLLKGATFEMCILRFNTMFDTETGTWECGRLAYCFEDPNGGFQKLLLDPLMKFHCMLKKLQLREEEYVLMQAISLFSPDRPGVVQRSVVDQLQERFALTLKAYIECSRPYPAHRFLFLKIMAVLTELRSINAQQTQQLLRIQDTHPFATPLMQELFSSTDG
Chain of Cytochrome P450 2C9 (Homo sapiens) (P11712 whole entry, looked up): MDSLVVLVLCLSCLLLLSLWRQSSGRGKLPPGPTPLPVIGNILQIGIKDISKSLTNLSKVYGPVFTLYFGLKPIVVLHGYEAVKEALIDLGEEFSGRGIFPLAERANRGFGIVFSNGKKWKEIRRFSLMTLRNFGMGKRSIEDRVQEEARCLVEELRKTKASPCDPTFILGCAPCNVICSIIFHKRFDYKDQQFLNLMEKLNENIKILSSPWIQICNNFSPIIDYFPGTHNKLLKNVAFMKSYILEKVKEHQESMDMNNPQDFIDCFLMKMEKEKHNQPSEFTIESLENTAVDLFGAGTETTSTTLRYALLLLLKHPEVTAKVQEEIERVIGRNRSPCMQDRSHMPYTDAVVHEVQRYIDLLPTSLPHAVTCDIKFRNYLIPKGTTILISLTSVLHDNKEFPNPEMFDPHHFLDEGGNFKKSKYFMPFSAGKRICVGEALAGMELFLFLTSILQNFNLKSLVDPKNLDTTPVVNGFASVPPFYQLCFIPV
Chain of Thyrotropin-releasing hormone receptor (Homo sapiens) (P34981 whole entry, looked up): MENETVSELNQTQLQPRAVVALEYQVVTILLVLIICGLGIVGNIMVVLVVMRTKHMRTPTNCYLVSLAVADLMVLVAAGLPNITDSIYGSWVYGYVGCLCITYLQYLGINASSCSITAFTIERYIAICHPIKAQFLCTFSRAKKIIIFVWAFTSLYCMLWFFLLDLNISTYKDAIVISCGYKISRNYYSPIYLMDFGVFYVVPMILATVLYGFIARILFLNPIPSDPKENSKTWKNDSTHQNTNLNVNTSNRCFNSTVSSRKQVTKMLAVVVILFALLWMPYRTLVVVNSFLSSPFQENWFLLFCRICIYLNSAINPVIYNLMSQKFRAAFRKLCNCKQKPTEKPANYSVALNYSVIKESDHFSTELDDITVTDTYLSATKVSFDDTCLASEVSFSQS

For `CCC1CCC(CCC(=O)O)C1` (stereo unspecified), the call in assay [1] and in assay [3] was inactive. Moreover, the Potency entry in assay [2], in assay [4], in [5] and in assay [7] was “inactive” throughout. Further, in [6], the Potency was 40.8 µM (active).
Turning to `CCCCCCCCCCCCCOS(=O)(=O)O`, the Potency result in assay [8], in [4], in assay [9], in [5], in assay [6] and in assay [10] was “inactive” throughout. In addition, the Potency entry in assay [7] and in [11] was “inactive” throughout. The compound was called inactive in assay [3].
Regarding `CN1C(CSCC(F)(F)F)Nc2cc(Cl)c(S(N)(=O)=O)cc2S1(=O)=O` (stereo unspecified), the Potency entry in assay [8], in assay [12], in [2], in assay [4], in assay [5] and in assay [6] was “inactive” throughout. For the same compound, in assay [10], the Potency result was “inactive”. In assay [9], the Potency is 29.8 µM (active).
Regarding `CC(=O)OCCC(C)CC(C)(C)C` (stereo unspecified), the Potency result in assay [8], in assay [12], in assay [4], in [9], in assay [6] and in assay [10] was “inactive” each time. Also, the Potency result in assay [7] and in assay [11] was “inactive” each time. In assay [3], the result was inactive. Moreover, the Potency in assay [5] is 71 µM (active).
As to `Cc1cc([N+](=O)[O-])ccc1N`, the compound was called inactive in [3]. In addition, the Potency in assay [4] is 33.9 µM (active); in assay [5], 31.3 µM (active); in assay [6] it was 35.1 µM (active); in [13], 39.4 µM (active); in assay [10], 3.51 µM (active). The Potency result in assay [7] is “inactive”.
Take `CC12CC3CC(C)(C1)CC(N)(C3)C2`: the Potency result in assay [12], in [2], in assay [4], in [9], in assay [6] and in [10] was “inactive” in each case. In addition, the Potency entry in assay [7] and in [11] was “inactive” in each case. Besides, in [3], the call was inactive.
For `CC[C@H]1OC(=O)[C@H](C)[C@@H](O[C@H]2C[C@@](C)(OC)[C@@H](O)[C@H](C)O2)[C@H](C)[C@@H](O[C@@H]2O[C@H](C)C[C@H](N(C)C)[C@H]2O)[C@](C)(O)C[C@@H](C)/C(=N\OCOCCOC)[C@H](C)[C@@H](O)[C@]1(C)O`, the Potency result in assay [12], in assay [15], in assay [5], in [6], in [10] and in assay [7] was “inactive” throughout. Also, the Potency was 28.6 µM (active) in [2] and 25.5 µM (active) in assay [4]. Further, the call in [3] was inactive. Moreover, the max activation in [14] was 0.558%.
Turning to `COC(OC)OC`, the Potency result in assay [12], in assay [2], in assay [4], in [9], in assay [5] and in assay [6] was “inactive” in each case. The Potency result in assay [10], in assay [7] and in assay [11] was “inactive” in each case. Besides, the result in assay [3] was inactive.
Regarding `c1ccc2sc(SSc3nc4ccccc4s3)nc2c1`, the results for the activity change, negative = cytotoxicity in [8] and in assay [4] were 14.6% [at 19 µM] and 0.175% [at 19 µM], respectively. Further, the caspase activation in assay [12] is 1.15% [at 19 µM]. Further, the caspase-3/7 activation in assay [3] is -0.79% [at 19 µM]. Also, the activation in assay [9] was 0% [at 19 µM]. Besides, the max activation in [14] is -4.43%. Also, the Potency entry in assay [15] is “inactive”. Besides, the Potency in assay [6] was 4.77 µM (active). In addition, the activity change, negative = inhibition in assay [10] is -16.1% [at 23.6 µM]; in [7], 5.4% [at 15.8 µM].
`Cc1ccc(Cl)cc1N`: the Potency result in assay [12], in assay [4] and in [7] was “inactive” throughout. For the same compound, the result in assay [3] was inactive. Further, the Potency is 36.2 µM (active) in assay [6] and 10.2 µM (active) in [10].
